Experiment in all cases: NCI-60 one-dose screen, 48 h (100 = growth as untreated, 0 = no growth, -100 = all killed)
Experiment [1] relates to SK-MEL-2 melanoma. As to conditions: 10 µM unless noted.
The subject of experiment [2] is EKVX NSCLC. The conditions noted are these: 10 µM unless noted.
In experiment [3] the test system is SN12C renal. The conditions noted are these: 10 µM unless noted.
Experiment [4] concerns UO-31 renal. The conditions noted are these: 10 µM unless noted.
The test system of experiment [5] is TK-10 renal. As to conditions: 10 µM unless noted.
Experiment [6] has as its system ACHN renal. The conditions noted are these: 10 µM unless noted.
Experiment [7] deals with A498 renal. The conditions noted are these: 10 µM unless noted.
The test system of experiment [8] is CCRF-CEM leukemia. As to conditions: 10 µM unless noted.
In experiment [9] the test system is MOLT-4 leukemia. The conditions noted are these: 10 µM unless noted.
Experiment [10] concerns SR leukemia. As to conditions: 10 µM unless noted.
The test system of experiment [11] is OVCAR-8 ovarian. As to conditions: 10 µM unless noted.
The subject of experiment [12] is OVCAR-5 ovarian. As to conditions: 10 µM unless noted.
The test system of experiment [13] is OVCAR-4 ovarian. As to conditions: 10 µM unless noted.
Experiment [14] has as its system SK-OV-3 ovarian. The conditions noted are these: 10 µM unless noted.
Experiment [15] has as its system IGROV1 ovarian. As to conditions: 10 µM unless noted.
Experiment [16] deals with OVCAR-3 ovarian. The conditions noted are these: 10 µM unless noted.
In experiment [17] the test system is HS 578T breast. The conditions noted are these: 10 µM unless noted.
Experiment [18] deals with NCI/ADR-RES ovarian. As to conditions: 10 µM unless noted.
For experiment [19], the system named is RPMI-8226 leukemia. The conditions noted are these: 10 µM unless noted.
In experiment [20] the test system is CAKI-1 renal. As to conditions: 10 µM.

Results on nine molecules are retold here after PubChem BioAssay (NCI).

The panel holds about 83,000 compounds, 20% with a hit somewhere; the sample as a whole holds those more often.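 In brief: 96-well plates, 48 h treatment, single concentration, percent growth endpoint.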 Values without a mark were called inactive. Activity calls are given as the source filed them. The calls were made as follows: active = growth percent below 10; inactive = the rest.

As to `Nc1nc(=S)ss1`, the growth is 109% in experiment [1]; 108% in [2]; 97.7% in experiment [3]; 95.4% in experiment [4]; 108% in experiment [5]; 109% in experiment [6]. Also, the growth was 92.5% in experiment [7]; 109% in experiment [8]; 90.4% in experiment [9]; 80.6% in experiment [10]; 104% in experiment [11]; 114% in experiment [12]. Further, the growth in experiment [13] is 106%; in [14], 101%; in experiment [15], 133%; in experiment [16] it was 116%; in experiment [17], 98.2%; in [18], 104%.

With `CC1(C)Cc2c(Br)c(Br)c(Br)c(OCC(O)CN3CCN(c4ccccn4)CC3)c2O1` (centres undefined), the growth in experiment [1] is 77.1%; in experiment [2], 95.3%; in [3] it was 106%; in [4], 47.7%; in experiment [5], 66%; in experiment [6] it was 85.8%. Also, the growth in [7] was 96.2%; in experiment [8], -14.3% (active); in [9], 52.9%; in experiment [19], 52.1%; in experiment [11] it was 88.6%; in experiment [12], 102%. Further, the growth in [13] is 112%; in experiment [14], 102%; in experiment [15] it was -11.7% (active); in experiment [17] it was 89.2%; in [18], 75.3%.

For `c1ccc2nc(Cn3cc[n+](Cc4ccc5ccccc5n4)c3)ccc2c1`, the growth was 55% in experiment [1]; 88.3% in experiment [2]; 40.5% in experiment [3]; 88% in experiment [4]; 98.3% in experiment [5]; 102% in experiment [6]. Moreover, the growth in experiment [7] was 90.7%; in experiment [8], 80%; in experiment [9], 65.4%; in experiment [10], 47.8%; in [11] it was 76.2%; in experiment [12], 86.9%. Further, the growth in experiment [13] is 33.7%; in experiment [14] it was 86.9%; in experiment [15] it was 68.3%; in [16], 52%; in experiment [17], 75.3%; in experiment [18], 107%.

Regarding `O=C(Cn1c2ccccc2c2ccncc21)N/N=C/c1c[nH]c2ccccc12`, the growth in experiment [1] was 95.3%; in experiment [2] it was 91.2%; in [3] it was 38.8%; in experiment [4], 103%; in [5] it was 113%; in experiment [6], 77.7%. Also, the growth in [7] is 104%; in experiment [8], 43.8%; in experiment [9], 53.4%; in experiment [10], 40.6%; in experiment [11], 40.9%; in experiment [12] it was 107%. The growth in experiment [13] is -60% (active); in experiment [14], 107%; in [15] it was 89.2%; in experiment [16], 18.3%; in experiment [17] it was 53.2%; in [18], 94.6%.

Consider `O=C(CSc1nnc(-c2ccccc2)o1)Nc1ccc(C(=O)/C=C/c2ccccc2)cc1`, for which the growth in experiment [1] is 99.2%; in experiment [2], 79.7%; in [3], 81.7%; in experiment [4] it was 55.7%; in experiment [5], 91%; in experiment [7] it was 83.8%. Moreover, the growth in [8] was 55.5%; in experiment [9] it was 59%; in [10], 28.8%; in experiment [19] it was 2.35% (active); in [11], 60.1%; in [12], 102%. For the same molecule, the growth was 30.9% in experiment [13]; 108% in experiment [14]; 38% in experiment [15]; 41.8% in experiment [16]; 88.5% in experiment [17].

`CCOc1ccc(Cc2nccc3cc(OCC)c(OCC)cc23)cc1OCC`: the growth in experiment [1] is 80.4%; in [2], 42%; in [3] it was 58.9%; in [4] it was 37.5%; in experiment [5], 68.6%; in experiment [20], 48%. The growth in [7] was 35.5%; in experiment [8] it was 58.7%; in experiment [9], 27.2%; in experiment [10], 26.7%; in experiment [19] it was 47.3%; in [11], 69.1%. Also, the growth in experiment [13] is 54.6%; in experiment [14], 87.2%; in experiment [15], 16.6%; in [16], 75%; in experiment [17] it was 78.1%; in [18], 65.3%.

On to `Nc1nc(-c2cc3c(cc2Cl)NC(=O)/C3=C/c2ccccc2)cs1`, for which the growth in experiment [1] was 71.3%; in experiment [2], 34.7%; in experiment [3], 51.9%; in experiment [4] it was 45.6%; in [5], 100%; in [7] it was 60%. The growth in [8] was 16.1%; in [9] it was 21.8%; in [10] it was 14.2%; in [19] it was 37.6%; in experiment [11], 46.6%; in [12] it was 108%. Further, the growth was 69.6% in experiment [13]; 81.1% in [14]; 35.4% in experiment [15]; 29.8% in experiment [16]; 58.7% in [17]; 74.6% in experiment [18].

Turning to `N#Cc1c2c(c(N)[nH]c1=O)C(=O)NC2(O)c1ccccc1` (centres undefined), the growth was 97.9% in experiment [1]; 98.1% in experiment [2]; 113% in experiment [3]; 89.1% in [4]; 93% in [5]; 106% in experiment [7]. Further, the growth in experiment [8] is 100%; in experiment [9] it was 95.4%; in experiment [10], 93.1%; in experiment [19], 107%; in experiment [11] it was 106%; in experiment [12] it was 111%. For the same molecule, the growth in experiment [13] is 117%; in experiment [14], 103%; in experiment [15], 109%; in experiment [16], 102%; in experiment [17], 111%; in experiment [18] it was 105%.

Regarding `CC(C)NCC(O)COc1ccc(CC(N)=O)cc1` (centres undefined), the growth in experiment [1] is 105%; in [2] it was 101%; in [3], 104%; in experiment [4], 83.5%; in experiment [5], 105%; in experiment [20], 94.1%. In addition, the growth in experiment [8] is 100%; in [9], 107%; in experiment [10] it was 102%; in experiment [19], 99.1%; in [11], 96.8%; in [13], 105%. Further, the growth is 103% in [14]; 97.4% in experiment [15]; 114% in experiment [16]; 104% in experiment [17]; 104% in experiment [18].
